TcdB GH inh: TcdB glycohydrolase inhibition. P18177. TcdB glycohydrolase enzymatic assay, plate reader. inhibition, % at 9.99 µM. actives 0.24% (n = 350,000). AID 652162; in the data active = inhibition above about 10%
Anthrax LF prot: anthrax lethal factor protease inhibition; actives 0.12% (n = 360,000); inhibition, % at 10 µM; multiplex microsphere protease cleavage assay, LF; also: plate controls were buffer without enzyme for full effect and enzyme alone for no effect
Target sequence (P15917 whole entry, looked up): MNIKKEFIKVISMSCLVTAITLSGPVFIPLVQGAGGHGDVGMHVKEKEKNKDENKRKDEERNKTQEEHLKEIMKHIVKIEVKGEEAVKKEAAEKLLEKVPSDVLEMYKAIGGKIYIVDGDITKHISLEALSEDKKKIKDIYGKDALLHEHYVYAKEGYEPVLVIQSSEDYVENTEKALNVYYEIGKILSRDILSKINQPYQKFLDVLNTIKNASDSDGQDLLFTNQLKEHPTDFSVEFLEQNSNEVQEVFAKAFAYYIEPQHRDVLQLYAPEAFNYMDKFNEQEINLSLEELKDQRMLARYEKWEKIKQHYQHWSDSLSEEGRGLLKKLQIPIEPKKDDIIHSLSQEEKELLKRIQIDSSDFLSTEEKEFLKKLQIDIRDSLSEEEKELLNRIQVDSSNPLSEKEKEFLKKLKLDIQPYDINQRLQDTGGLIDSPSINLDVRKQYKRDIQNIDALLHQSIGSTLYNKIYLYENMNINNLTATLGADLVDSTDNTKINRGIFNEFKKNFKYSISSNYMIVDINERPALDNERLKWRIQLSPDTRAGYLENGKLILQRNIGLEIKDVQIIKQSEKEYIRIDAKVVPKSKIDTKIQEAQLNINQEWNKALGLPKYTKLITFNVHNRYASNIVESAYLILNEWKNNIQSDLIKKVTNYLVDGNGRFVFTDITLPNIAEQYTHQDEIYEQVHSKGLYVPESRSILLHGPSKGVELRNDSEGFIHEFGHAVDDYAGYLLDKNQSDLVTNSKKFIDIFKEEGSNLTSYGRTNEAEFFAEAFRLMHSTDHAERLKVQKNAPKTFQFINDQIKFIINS
BoNT-A LC inh2: inhibitors of Botulinum neurotoxin A light chain protease; actives 0.17% (n = 360,000); multiplex microsphere protease substrate cleavage, flow cytometry; inhibition, % at 10 µM; also: plate controls were buffer without enzyme for full effect and enzyme alone for no effect
Autofluor counter: counter-screen for toxin protease inhibitors: compound fluorescence; compound autofluorescence counterscreen, microsphere flow cytometry; active compounds read high; fluorescence intensity (concentration not given with the values); actives 3.1% (n = 360,000); in the data active = fluorescence intensity above about 16000; inconclusive = no clear call, values can overlap the other calls
BoNT F protease: blocks Botulinum neurotoxin F light chain protease; Multiplex microsphere protease cleavage assay, flow cytometry; inhibition, % at 10 µM; actives 0.22% (n = 360,000); AID 588497; in the data active = inhibition above about 35%, passing the limit was not always enough; inconclusive = no clear call, values can overlap the other calls; also: plate controls were buffer without enzyme for full effect and enzyme alone for no effect
The depositor's hits bear a star; ? = inconclusive; . = not tested or not shown. This excerpt belongs to a sample that is enriched for hits. Rule as the data show it, unless noted: active = inhibition above about 30%; inconclusive = no clear call, values can overlap the other calls; inactive = below that.

SMILES	TcdB GH inh	Anthrax LF prot	BoNT-A LC inh2	Autofluor counter	BoNT F protease
COc1ccccc1NC(=O)C1=C(C)Nc2nnnn2C1c1cc(Br)ccc1OC (stereo unspecified)	.	-2	-4	23731*	-5
Cc1ccc(S(=O)(=O)NCCC(=O)NC2CCCC2)cc1	.	1	?	20213*	2
CNc1n[nH]c(=S)s1	24*	2	-4	3900	10
COC(=O)CCC(=O)Nc1ccc(S(=O)(=O)Nc2cc(OC)nc(OC)n2)cc1	2	-3	-2	3679	-3
COc1ccc(-c2cc(-c3c(O)c(OC)c4occc4c3OC)[nH]n2)cc1	.	-7	?	21696*	-5
CO[C@H]1CN(C)C(=O)c2ccc(NC(=O)c3cccc(F)c3)cc2OC[C@H](C)N(C(C)=O)C[C@H]1C	0	.	.	.	.
Cc1ccc2nc3c(nc2c1)-c1ccccc1C3=O	.	1	0	23481*	0
CC(C)(C)c1cnnn1-c1ccc(NC(=O)c2ccc3c(c2)OCO3)cc1	.	-2	-4	23470*	-5
CCc1nc(N)c(C#N)c(-c2cccnc2)c1C	.	-11	7	17121*	11
CCc1ccc(N2CC(C(=O)Nc3cccnc3)CC2=O)cc1 (stereo unspecified)	.	2	0	5196	-2
CCOC(=O)CSc1nnc(C)c(=O)[nH]1	.	-2	0	2981	-6
CC(C)CCNC(=O)C(=O)NC1CCCC1	1	-1	0	2228	0
C[C@@H](NC(=O)C[C@@H]1CC[C@@H]2[C@H](COC[C@H](O)CN2C(=O)Nc2cccc(F)c2)O1)c1ccccc1	-1	.	.	.	.
Cc1nnc(NC(=O)C2CCCC2)s1	1	0	1	5972	-2
CSc1nc2nc3c(cc2c(=O)n1-c1ccccc1)COC(C)(C)C3	1	-3	0	2594	1
COc1ccc(C(=O)C(Cc2ccccc2)N(C)C)cc1 (stereo unspecified)	.	-2	1	16157*	1
Nc1nncn1C(=O)CCCOc1ccccc1	0	-3	-1	4820	-9
Cc1ccccc1CN1CCN(Cc2ccccc2C(F)(F)F)CC1	.	-6	?	20858*	2
C[C@@H]1CN([C@H](C)CO)C(=O)c2cc(NC(=O)Cc3ccccc3)ccc2O[C@@H]1CN(C)C(=O)Nc1ccc2c(c1)OCO2	0	.	.	.	.
O=C1NCCN1C(=O)N(c1ccccc1)c1ccccc1	.	4	1	22362*	1
CC(=O)c1cccc(NC(=O)CSc2nnc(-c3ccc(S(=O)(=O)N4CCCC4)cc3)o2)c1	.	1	1	21749*	4
COC(=O)C1=C(C)C(c2ccc(OC)cc2)NC(=S)N1 (stereo unspecified)	.	3	0	9667	2
Cc1nc(N[C@@H](Cc2ccccc2)C(=O)O)c2oc3ccccc3c2n1	.	0	0	2480	0
C[C@H]1CN([C@@H](C)CO)C(=O)c2cc(-c3ccncc3)cnc2O[C@@H]1CN(C)C(=O)c1ccc(F)cc1	0	.	.	.	.
CCOc1ccc(-c2nc(S(=O)(=O)c3ccccc3)c(NC)o2)cc1	0	-5	-1	5222	-4
SMILES	TcdB GH inh	Anthrax LF prot	BoNT-A LC inh2	Autofluor counter	BoNT F protease
COc1cccc(-c2cccc(-c3nc(C(=O)O)cc4c3[C@@H](CCO)N(S(=O)C(C)(C)C)C4)c2)c1 (stereo partly specified)	0	.	.	.	.
COc1cc2[nH]c(=S)n(Cc3cccs3)c(=O)c2cc1OC	25*	-1	-1	4424	0
CC(C)OC(=O)c1ccc(N2CCN(c3ccc(F)cc3)CC2)nc1	2	8	-2	3898	4
CO[C@H]1CN(C)C(=O)c2ccc(NC(=O)Nc3cccc(Cl)c3)cc2OC[C@@H](C)N(C(=O)Nc2c(C)noc2C)C[C@@H]1C	1	.	.	.	.
CCOC(=O)C1CCCN(C2CC(=O)N(c3ccccc3)C2=O)C1 (stereo unspecified)	1	-1	0	2082	-2
CN(C)S(=O)(=O)N(CC(=O)Nc1ccc(F)c(F)c1)c1ccccc1	3	-1	1	19146*	0
COc1ccc(-c2[nH]nc3c2C(c2ccccc2OC(=O)N2CCOCC2)C(C#N)=C(N)O3)cc1 (stereo unspecified)	.	-1	0	20595*	0
CC1(C)CC(N2CCCCC2)=CC(=[N+]2CCCCC2)C1	2	6	-2	27656*	0
NC(=O)NN=C1CC2CC1C1C=CCC21 (stereo unspecified)	14*	-2	0	2965	3
O=C(NCC[C@@H]1CC[C@@H](NC(=O)C2CCC2)[C@H](CO)O1)Nc1ccc(Cl)cc1	0	.	.	.	.
C/C=C/c1ccc([C@H]2[C@@H](CO)N(C(=O)C3CC3)C23CN(S(=O)(=O)CC)C3)cc1	1	.	.	.	.
CC(C)CC#Cc1cnc2c(c1)C(=O)N([C@H](C)CO)C[C@@H](C)[C@@H](CN(C)C(=O)Cc1ccncc1)O2	-1	.	.	.	.
COC(=O)C1=C(C)NC(C)=C(C(=O)OC)C1c1ccc(N(C)C)cc1	.	0	?	23084*	-2
O=C1c2ccccc2C(=O)N1CCCCN(C(=O)c1cccc([N+](=O)[O-])c1)c1ccc(Cl)cc1	.	0	-3	20654*	-6
NC(=O)c1nn(-c2ccccc2)c(=O)cc1O	.	0	0	22915*	0
Cc1cc(NS(=O)(=O)c2ccc(NC(=O)COc3ccccc3Cl)cc2)no1	.	-4	-4	24447*	-9
CCC(=O)Nc1ccc2c(c1)C(=O)N(C)C[C@@H](OC)[C@H](C)CN(Cc1cc(-c3ccccc3)on1)[C@H](C)CO2	-1	.	.	.	.
O=C(CCNS(=O)(=O)c1ccc(Br)s1)NC1CCCC1	1	1	-2	24053*	-1
CC(C)(C)Nc1nc(C(N)=O)nc(N2CCOCC2)n1	.	-4	-2	24325*	-5
CNC[C@@H]1Oc2ccc(NS(=O)(=O)c3cccs3)cc2CC(=O)N([C@H](C)CO)C[C@H]1C	-1	.	.	.	.
O=C(Nc1ccccc1OC(F)F)c1ccccc1	.	1	0	8328	0
COc1nc(OC)nc(N2CCC(C(=O)NCc3cccs3)CC2)n1	.	0	?	21111*	3
C[C@H](CO)N1C[C@H](C)[C@@H](CN(C)Cc2ccncc2)OCCCC[C@H](C)Oc2ccc(NC(=O)Cc3ccccc3)cc2C1=O	1	.	.	.	.
O=C(c1cccnc1)N1CCc2ccccc21	.	-6	8	20167*	10
Cc1ccc(S(=O)(=O)Cc2ccc(C(=O)NCc3ccc4c(c3)OCO4)o2)cc1	.	-2	?	22168*	2
O=C(COC(=O)c1ccc(S(=O)(=O)NCc2ccco2)cc1)NC1CCCCCC1	1	-15	-1	9658	-2
CCSc1nc2c(sc3ccccc32)c(=O)n1C(C)C	.	0	1	23016*	0
COc1ccc(C2C(=O)N(C3CCCCC3)CC(=O)N2Cc2ccco2)cc1 (stereo unspecified)	6	-5	?	20572*	3
